Assay results: PubChem BioAssay (Tox21)
Inconclusive results are not listed. A call without a number means that no potency is given here. Unmarked numbers belong to inactive results. Activity calls are given as the source filed them. Calls come from the whole dose curve; as a rule, active = well fitted cell-killing curve with a large enough effect in the repeat runs; inconclusive = weak or mixed curves, or effect the other way; inactive = flat fitted curve, though single readings scatter.

What was measured:
[1] = cAMP Responsive Elements (CRE) small molecule antagonists, cell-based qHTS assay: qHTS cell viability counter screen (AID 2060913); note: nearly all actives have a fitted effect of over 40% in size
Procedure, shortened: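 Cytotoxicity read in the same wells as the CRE-bla HEK293T antagonist assay: after 3 h compound with 0.25 uM NKH477 final and 2 h beta-lactamase substrate, CellTiter-Glo luminescence measured.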

[2] = cAMP Responsive Elements (CRE) small molecule agonists, cell-based qHTS assay: qHTS cell viability counter screen (AID 2060914); note: nearly all actives have a fitted effect of over 50% in size
Procedure, shortened: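 Cytotoxicity was measured as ATP luminescence (CellTiter-Glo, 30 min at room temperature) in the same wells as the CRE-bla FRET read-out. HEK293T CRE-bla cells had 3 h compound exposure at 37C/5% CO2.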
Potency is the fitted concentration of half-maximal effect.

In the case of `CC(CC=O)c1ccccc1` (centres undefined), the Potency [1] was “inactive” and the Potency [2] was “inactive”.

For `O=C1CCCc2c1cc1ccc3cccc4ccc2c1c34`, the Potency [1] was “inactive” and the Potency [2] was “inactive”.

In the case of `Cc1ccc2sc3cccc(C)c3c2c1`, the Potency [1] was “inactive” and the Potency [2] was “inactive”.

For `CC(C)(C)OC(=O)c1ccc(O)cc1`, the Potency [1] was “inactive” and the Potency [2] was “inactive”.

In the case of `NCCN`, the Potency [1] was “inactive” and the Potency [2] was “inactive”.

With `O/N=C/C=N/O` the Potency [1] was “inactive” and the Potency [2] was “inactive”.

In the case of `CC(=O)c1ccc2c(c1)N(CCCN1CCC(CCO)CC1)c1ccccc1S2`, the Potency [1] was “inactive” and the Potency [2] was “inactive”.

For `N[C@H]1CN(c2c(F)cc3c(=O)c(C(=O)O)cn(C4C[C@H]4F)c3c2Cl)CC12CC2` (some centres undefined), the Potency [1] was “inactive” and the Potency [2] was “inactive”.

In the case of `CCc1ccc(CC)cc1`, the Potency [1] was “inactive” and the Potency [2] was “inactive”.

For `C=CCn1cc[n+](C)c1`, the Potency [1] was “inactive” and the Potency [2] was “inactive”.

With `CCC1C(=O)OCC1Cc1cncn1C` (centres undefined) the Potency [1] was “inactive” and the Potency [2] was “inactive”.

In the case of `CC1(C)O[C@@H]2C[C@H]3[C@@H]4CCC5=CC(=O)C=C[C@]5(C)[C@@]4(F)[C@@H](O)C[C@]3(C)[C@]2(C(=O)CO)O1`, the Potency [1] was “inactive” and the Potency [2] was “inactive”.

For `CC(C)C1CCC(C(=O)N[C@H](Cc2ccccc2)C(=O)O)CC1` (some centres undefined), the Potency [1] was “inactive” and the Potency [2] was “inactive”.

With `CC/C(C)=N\O[Si](C)(O/N=C(\C)CC)O/N=C(\C)CC` the Potency [1] was “inactive” and the Potency [2] was “inactive”.

For `CC(C)(O)C#CC(C)(C)O`, the Potency [1] was “inactive” and the Potency [2] was “inactive”.

With `CCCN[C@H]1CCc2nc(N)sc2C1` the Potency [1] was “inactive” and the Potency [2] was “inactive”.

With `NS(=O)(=O)c1cc2c(cc1Cl)NC(CC1CCCC1)NS2(=O)=O` (centres undefined) the Potency [1] was “inactive” and the Potency [2] was “inactive”.

In the case of `O=c1[nH]c2ccc(Cl)cc2o1`, the Potency [1] was “inactive” and the Potency [2] was “inactive”.

With `CCn1cc(C(=O)O)c(=O)c2cnc(N3CCNCC3)nc21` the Potency [1] was “inactive” and the Potency [2] was “inactive”.

For `CC(C)(C)C(=O)OCOP(=O)(COCCn1cnc2c(N)ncnc21)OCOC(=O)C(C)(C)C`, the Potency [1] was “inactive” and the Potency [2] was “inactive”.

For `CCCN(CCC)C(=O)SCC`, the Potency [1] was “inactive” and the Potency [2] was “inactive”.

For `Cc1cc(=O)oc2cc(O[C@@H]3SC[C@@H](O)[C@H](O)[C@H]3O)ccc12`, the Potency [1] was “inactive” and the Potency [2] was “inactive”.

In the case of `Cc1ccccc1C`, the Potency [1] was “inactive” and the Potency [2] was “inactive”.

In the case of `OCCN1CCN(CCCN2c3ccccc3Sc3ccc(C(F)(F)F)cc32)CC1`, the Potency [1] was “inactive” and the Potency [2] was “inactive”.

In the case of `CCC/C=C/C=O`, the Potency [1] was “inactive” and the Potency [2] was “inactive”.

For `CCCCCCCCCCCC(=O)[O][Sn]([CH2]CCC)([CH2]CCC)[O]C(=O)CCCCCCCCCCC`, the Potency [1] was “inactive” and the Potency [2] was “inactive”.

For `C=CCSSCCC`, the Potency [1] was “inactive” and the Potency [2] was “inactive”.

With `CCCCCCCCCCCCCCN(CCO)CCO` the Potency [1] was “inactive” and the Potency [2] was “inactive”.

In the case of `C=CC(=O)OCCOC1C2CCC1C1CC=CC12` (centres undefined), the viability change, negative = cytotoxic [1] was 9.26% [at 18.9 µM] and the activity change, negative = cytotoxicity [2] was -3.05% [at 18.9 µM].

With `CCCCCCCCC` the Potency [1] was “inactive” and the Potency [2] was “inactive”.

With `Cc1ccc2ccc(Cl)cc2n1` the Potency [1] was “inactive” and the Potency [2] was “inactive”.

In the case of `NC(=S)NNC(N)=S`, the Potency [1] was “inactive” and the Potency [2] was “inactive”.

For `O=C1CC2CC1C1CCCC21` (centres undefined), the Potency [1] was “inactive” and the Potency [2] was “inactive”.

For `CCCCOC(O)CC` (centres undefined), the Potency [1] was “inactive” and the Potency [2] was “inactive”.

With `CC(C)(C#N)Nc1nc(Cl)nc(NC2CC2)n1` the Potency [1] was “inactive” and the Potency [2] was “inactive”.

In the case of `C=C(C)C(=O)OCCCCCCOC(=O)C(=C)C`, the Potency [1] was “inactive” and the Potency [2] was “inactive”.

In the case of `Cc1ccc(O)c(-n2nc3ccccc3n2)c1`, the Potency [1] was “inactive” and the Potency [2] was “inactive”.

With `O=C(O)CCCc1ccccc1` the Potency [1] was “inactive” and the Potency [2] was “inactive”.

For `Cc1ccc2ccccc2n1`, the Potency [1] was “inactive” and the Potency [2] was “inactive”.

For `CCCCCCCCCCn1cc[n+](CCCCCCCCCC)c1C`, the Potency [1] was 24.4 µM (active) and the Potency [2] was 48.6 µM (active).

With `Cc1ccc(-n2nc(C(C)(C)C)cc2NC(=O)Nc2ccc(OCCN3CCOCC3)c3ccccc23)cc1` the Potency [1] was “inactive” and the Potency [2] was “inactive”.

In the case of `CCCCC(CC)COC(=O)/C=C/c1ccc(OC)cc1` (centres undefined), the Potency [1] was “inactive” and the Potency [2] was “inactive”.

In the case of `CCN(CC)CCCN(c1ccccc1)C1Cc2ccccc2C1`, the Potency [1] was “inactive” and the Potency [2] was “inactive”.

For `C=C[Si](OCC)(OCC)OCC`, the Potency [1] was “inactive” and the Potency [2] was “inactive”.

With `CCOC(=O)[C@H](CCc1ccccc1)N[C@@H](C)C(=O)N1C(=O)N(C)C[C@H]1C(=O)O` the Potency [1] was “inactive” and the Potency [2] was “inactive”.

In the case of `CCC(CO)CO`, the Potency [1] was “inactive” and the Potency [2] was “inactive”.

In the case of `NNCCc1ccccc1`, the Potency [1] was “inactive” and the Potency [2] was “inactive”.

In the case of `CSc1c(Cl)c(Cl)c(Cl)c(Cl)c1Cl`, the Potency [1] was “inactive” and the Potency [2] was “inactive”.

With `OC1(c2ccc(Cl)cc2)CCNCC1` the Potency [1] was “inactive” and the Potency [2] was “inactive”.

In the case of `Cn1ccc2cc3c(cc21)CCN3C(=O)Nc1cccnc1`, the viability change, negative = cytotoxic [1] was -0.701% [at 18.9 µM] and the activity change, negative = cytotoxicity [2] was 3% [at 18.9 µM].

For `CC(=O)Nc1ccc(O)cc1`, the Potency [1] was “inactive” and the Potency [2] was “inactive”.

With `Cc1ccc(C)c(O)c1C` the Potency [1] was “inactive” and the Potency [2] was “inactive”.

With `COc1ccnc2c1CCCCC2S(=O)c1nc2ccccc2[nH]1` (centres undefined) the Potency [1] was “inactive” and the Potency [2] was “inactive”.

For `Cc1scc2c1N(C(=O)CN1CCN(C)CC1)c1ccccc1NC2=O`, the Potency [1] was “inactive” and the Potency [2] was “inactive”.

With `Cc1cc(=O)[nH]c(=S)[nH]1` the Potency [1] was “inactive” and the Potency [2] was “inactive”.

In the case of `C=CC(C)(O)CC/C=C(\C)CC` (centres undefined), the Potency [1] was “inactive” and the Potency [2] was “inactive”.

For `NNC(=O)c1cccc(C(=O)NN)c1`, the Potency [1] was “inactive” and the Potency [2] was “inactive”.

For `CCCCCCCCCCCCCCCBr`, the Potency [1] was “inactive” and the Potency [2] was “inactive”.

`CCCCCCCCCCCCCCCCBr` gave a viability change, negative = cytotoxic [1] of -5.25% [at 18.9 µM] and an activity change, negative = cytotoxicity [2] of 6.55% [at 18.9 µM].

With `Cc1c(C(N)=O)cc([N+](=O)[O-])cc1[N+](=O)[O-]` the Potency [1] was “inactive” and the Potency [2] was “inactive”.

For `Cn1c(=O)c2c(ncn2CCO)n(C)c1=O`, the Potency [1] was “inactive” and the Potency [2] was “inactive”.

With `CC(C)(C#N)c1cc(Cn2cncn2)cc(C(C)(C)C#N)c1` the Potency [1] was “inactive” and the Potency [2] was “inactive”.

In the case of `CCO[Si](CCCSSSSCCC[Si](OCC)(OCC)OCC)(OCC)OCC`, the Potency [1] was “inactive” and the Potency [2] was “inactive”.

With `Cc1ccc(C(=O)C(=O)O)cc1C` the Potency [1] was “inactive” and the Potency [2] was “inactive”.

With `N#CCN(CC#N)CCN(CC#N)CC#N` the Potency [1] was “inactive” and the Potency [2] was “inactive”.

In the case of `C=C(c1ccc(C(=O)O)cc1)c1cc2c(cc1C)C(C)(C)CCC2(C)C`, the Potency [1] was “inactive” and the Potency [2] was “inactive”.

For `Cc1cccc(C)c1NC(=O)c1ccccc1C(=O)O`, the Potency [1] was “inactive” and the Potency [2] was “inactive”.

With `CCN1CCN(c2cc3c(cc2F)c(=O)c(C(=O)O)cn3C2CC2)CC1` the Potency [1] was “inactive” and the Potency [2] was “inactive”.

For `CCOC(=O)c1ccc(N)cc1`, the Potency [1] was “inactive” and the Potency [2] was “inactive”.

With `Cc1c(Cl)cccc1[N+](=O)[O-]` the Potency [1] was “inactive” and the Potency [2] was “inactive”.

In the case of `COc1cccc(CCc2ccccc2OCC(CN(C)C)OC(=O)CCC(=O)O)c1` (centres undefined), the Potency [1] was “inactive” and the Potency [2] was “inactive”.

In the case of `O=C(O)Cc1ccccc1Nc1c(Cl)cccc1Cl`, the Potency [1] was “inactive” and the Potency [2] was “inactive”.
